# Cycloheximide cs: affects cycloheximide protein synthesis inhibition readout, counter-screen; max response, %; cell reporter, cycloheximide protein synthesis inhibition counterscreen; AID 2314; 300,000 tested, 12% active; in the data active means max response mostly above about 13%, no sharp cut-off; inactive means mostly below about 14%; further: read at 38.3 µM for the half of the compounds with a filed dose; 0% is about no effect
# Pf growth 48h: P. falciparum growth inhibition at 48 hours (one generation) | Potency, µM (doses to about 28.7 µM), for inactives: at the highest dose activity change, negative = inhibition, usual class: inhibitors | 310,000 tested, 5.9% active | AID 504832 | P. falciparum luciferase growth in erythrocytes, 48 h; further: potency means the concentration at half of the fitted maximal effect; on the % scale 0 is the no-effect control and ±100 the full control effect
#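 Erythrocytes infected with P. falciparum carrying an integrated firefly luciferase reporter (2% hematocrit, 0.1% parasitemia final) were exposed to compounds in RPMI 1640 with 0.5% Albumax at 37 C, 5% CO2. Growth inhibition was scored as reduced luminescence.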
# AMA1-RON2 inh: disrupts binding of P. falciparum AMA1 to RON2 | AlphaScreen AMA1-biotinylated RON2 peptide binding | 360,000 tested, 0.2% active | AID 720542 | Potency, µM (series often up to 58.2 µM), inactives show at the highest dose activity change, negative = inhibition, usual class: inhibitors;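 further: potency means the concentration at half of the fitted maximal effect; 0% = vehicle wells and -100% = peptide control; nearly all actives have a fitted effect of over 45% in size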
#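 AMA1 (3D7) with his tag at 25 nM final met compounds first, then biotinylated RON2 peptide at 25 nM; detection used donor plus acceptor beads, 10 µg/mL apiece, read by AlphaScreen after 30 min at room temperature.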
# SARS PLP yeast: inhibitors of SARS-CoV papain-like protease in yeast | S. cerevisiae expressing SARS-CoV PLpro, growth rescue | AID 485353 | Potency, µM (highest dose often 32.9 µM), inactives show top-dose activity, positive = growth rescue, usual class: activators | 330,000 tested, 0.19% active; calls by dose curve; further: potency means the concentration at half of the fitted maximal effect; 0% is about no effect; nearly all actives have a fitted effect of over 55% in size
# Pf growth 96h: P. falciparum growth inhibition at 96 hours; P. falciparum luciferase reporter growth, 96 h; Potency, µM (titrated, usually from 28.7 µM), for the others: at the highest dose activity change, negative = inhibition, actives largely listed as inhibitors; 320,000 tested, 6.9% active; further: potency means the concentration at half of the fitted maximal effect; on the % scale 0 is the no-effect control and ±100 the full control effect
#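 Cell-based qHTS: luciferase-tagged P. falciparum in erythrocytes (2% hematocrit, 0.05% parasitemia final) incubated with compounds for 96 hours, 37 C, 5% CO2; luciferase detection reagent then added and luminescence measured.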
# Shiga inhibitor: Shiga toxin inhibition | inhibition, % at 38.7 µM | AID 2315 | Vero cells, Shiga toxin protein synthesis inhibition reporter | 290,000 tested, 9.2% active; in the data active means inhibition mostly above about 28%, no sharp cut-off; inactive means mostly below about 43%; further: 0% is about no effect
# The depositor's hits bear a star; ? = inconclusive; . = no result shown. Compounds with a hit are over-represented: about 19% of the library has one in this group of screens. Unless noted, the call rests on the fitted dose curve; in most records, active means well fitted curve in the direction sought with a large enough effect; inconclusive means small, poorly fitted or top-dose-only effect, or another doubt; inactive means no such curve, though single readings can be large; an effect the other way counts as inactive or inconclusive.
SMILES,Cycloheximide cs,Pf growth 48h,AMA1-RON2 inh,SARS PLP yeast,Pf growth 96h,Shiga inhibitor
O=C(Nc1ccnn1C1CCN(Cc2cccc(F)c2F)CC1)C1CCCC1,-4,?,12%,4%,21%,-6
CCN(CC(=O)Nc1cccc(F)c1)CC(=O)Nc1ccccc1OC,-3,-8%,23%,1%,-2%,6
Cc1cc(OCC(=O)N2CCc3ccccc3C2)c(C)cc1Br,27*,-7%,24%,-21%,7%,40*
CS(=O)(=O)Cc1cccc(C(=O)NC2CCSc3ccccc32)c1 (stereo unspecified),10,6%,-11%,6%,75%,17
CC(=O)c1sc(NC(=O)c2ccc(F)c(F)c2)nc1C,9,89%,3%,8%,.,41
CC1CC(C(F)(F)C(F)(F)F)n2nc(C(=O)O)cc2N1 (stereo unspecified),-1,7%,5%,-5%,?,-14
Cc1ccc2nc(C(C)(C)C)c(Cc3cccc(F)c3)n2c1,.,.,-17%,.,.,.
CC(=O)OC1C2CCC1C([N+]1(C)CCCCC1)CC2 (stereo unspecified),1,?,4%,2%,?,-6
CCOc1ccccc1N1CC(C(=O)NCCOc2ccccc2OC)CC1=O (stereo unspecified),1,0%,32%,3%,-15%,-2
COc1cccc(CC2(CO)CCCN(Cc3ccccc3Cl)C2)c1 (stereo unspecified),-3,21%,0%,-1%,10µM*,-4
COc1cccc2cc(C(=O)Nc3cc(C)cc(C)c3)/c(=N/NS(=O)(=O)c3ccccc3)oc12,9,-2%,-6%,2%,44%,15
O=C(NCc1ccccc1)[C@@H]1CCCN1C(=O)[C@@H]1CCCN1C(=O)c1cccc2ccccc12,.,.,5%,.,.,.
CC(=O)NNC(=O)CCC(=O)Nc1ccccc1,8,38%,65%,-3%,30%,-5
Cc1cccnc1NC(=O)c1cc2ccccc2oc1=O,30*,38%,-1%,3%,24%,115*
N#Cc1c2n(c(=S)n(-c3ccccn3)c1=O)CCCCC2,16*,12%,16%,-1%,8%,25
c1ccc(Cn2nnc3c(NCc4ccc5c(c4)OCO5)nc(C4CC4)nc32)cc1,6,1%,-7%,0%,.,-4
COc1ccc(NS(=O)(=O)c2ccc(O)c([N+](=O)[O-])c2)cc1S(=O)(=O)N1CCCCC1,.,.,-6%,-25%,.,.
CCN1CCN(Cc2c(O)ccc3c2O/C(=C\C=C\c2ccccc2)C3=O)CC1,33*,1.7µM*,-7%,-3%,?,65
CC(C)C[C@H](NC(=O)CNC(=O)[C@@H]1CCCN1C(=O)[C@H](CCCNC(=N)N)NC(=O)[C@H](CC(=O)O)NC(=O)[C@@H](NC(=O)[C@H](CC(N)=O)NC(=O)[C@@H](NC(=O)[C@H](CC(=O)O)NC(=O)CNC(=O)[C@@H](NC(=O)[C@@H](NC(=O)[C@H](C)NC(=O)[C@@H](N)CCC(N)=O)[C@@H](C)O)C(C)C)C(C)C)[C@@H](C)O)C(=O)N[C@@H](CC(C)C)C(=O)N[C@@H](CC(=O)O)C(=O)N[C@@H](CC(C)C)C(=O)N[C@@H](CCCCN)C(=O)O,-3,.,.,.,.,8
Cn1cc(C(F)(F)F)nc1-c1ccc(OCC(O)CNCCOc2ccc(O)c(C(N)=O)c2)cc1 (stereo unspecified),-4,9.3µM*,-4%,2%,?,-8
COC(=O)[C@]1(Cc2ccccc2)N[C@H](c2ccc(-c3cc(C(C)=O)cs3)cc2)[C@@H]2C(=O)N(C)C(=O)[C@@H]21,.,9.3µM*,6%,1%,?,.
CC(C)CC(NC(=O)c1ccccc1NC(=O)c1ccccc1)C(=O)O (stereo unspecified),-3,-24%,11%,-3%,?,13
Cc1cc(-c2csc(NC(=O)c3cc4ccccc4o3)n2)c(C)n1C,32*,56%,41%,-10%,-19%,40*

# Bioassay records (PubChem)
